# Several values for one entry are separate records, joined by “and”; a condition that tells them apart may be missing. Equal entries are not always repeated. Results filed as inconclusive are left out. A call without a number means that no potency is given here. Some compounds were tested as several samples or in several runs, with calls that do not always agree. Activity calls are given as the source filed them. Unless noted, the call rests on the fitted dose curve; in most records, active means well fitted curve in the direction sought with a large enough effect in the repeat runs; inconclusive means weak or mixed curves; inactive means no such curve, though single readings can be large; an effect the other way counts as inactive or inconclusive.
# What was measured:
# [1] = qHTS assay to identify small molecule agonists of the RXR signaling pathway - cell viability counter screen (AID 1159529); settings: RXR-alpha-bla HEK293T viability, CellTiter-Glo, 16 h; series mostly up to 76.8 µM; further: nearly all actives have a fitted effect of over 50% in size; further: potency means the concentration at half of the fitted maximal effect
# Outline: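 Compounds dissolved in DMSO were pinned onto HEK 293T cells carrying a beta-lactamase reporter under RXR-alpha control and incubated 16 hr. Cytotoxicity was then quantified by CellTiter-Glo luminescence.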
# [2] = qHTS assay to identify small molecule antagonists of the retinoid acid receptor (RAR) signaling pathway - cell viability counter screen (AID 1159551); settings: C3RL4 cells viability, ATP luminescence (CellTiter-Glo), 6 h; series mostly up to 92.4 µM; further: nearly all actives have a fitted effect of over 35% in size
# Outline: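 Following overnight attachment, C3RL4 reporter cells received DMSO-dissolved compounds and then retinol (1 uM final). Six hours later at 37 C, ATP content was measured by CellTiter-Glo luminescence.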
# [3] = qHTS assay to identify small molecule antagonists of the retinoic acid receptor (RAR) signaling pathway (AID 1159552; further: nearly all actives have a fitted effect of over 50% in size; further: potency means the concentration at half of the fitted maximal effect); settings: C3RL4 RARE luciferase reporter, retinol-stimulated, 6 h; series mostly up to 92.4 µM
# Outline: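 Test chemicals and DMSO controls were pin-transferred onto C3RL4 cells a day after seeding; retinol (1 uM final) followed at once. Luminescent reporter output was quantified after 6 hr of co-incubation and 30 min with detection reagent.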
# [4] = qHTS assay to identify small molecule agonists of the retinoic acid receptor (RAR) signaling pathway (AID 1159553); settings: C3RL4 RARE luciferase reporter, agonist, 6 h; further: potency means the concentration at half of the fitted maximal effect
# Outline: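 Cell line C3RL4, RARE luciferase reporter. Treatment: compounds in DMSO, 6 hr, 37 C, 5% CO2, after overnight plating. Detection: luminescence, 30 min RT after reagent.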
# [5] = molecular target: Retinoic acid receptor RXR-alpha (Homo sapiens) (UniProt P19793); experiment: qHTS assay to identify small molecule agonists of the RXR signaling pathway (AID 1159527; calls by dose curve; further: nearly all actives have a fitted effect of over 35% in size); settings: HEK293T RXRa-UAS-bla, beta-lactamase ratio, 16 h; series mostly up to 76.8 µM
# Retinoic acid receptor RXR-alpha (Homo sapiens), sequence (P19793 whole entry, looked up): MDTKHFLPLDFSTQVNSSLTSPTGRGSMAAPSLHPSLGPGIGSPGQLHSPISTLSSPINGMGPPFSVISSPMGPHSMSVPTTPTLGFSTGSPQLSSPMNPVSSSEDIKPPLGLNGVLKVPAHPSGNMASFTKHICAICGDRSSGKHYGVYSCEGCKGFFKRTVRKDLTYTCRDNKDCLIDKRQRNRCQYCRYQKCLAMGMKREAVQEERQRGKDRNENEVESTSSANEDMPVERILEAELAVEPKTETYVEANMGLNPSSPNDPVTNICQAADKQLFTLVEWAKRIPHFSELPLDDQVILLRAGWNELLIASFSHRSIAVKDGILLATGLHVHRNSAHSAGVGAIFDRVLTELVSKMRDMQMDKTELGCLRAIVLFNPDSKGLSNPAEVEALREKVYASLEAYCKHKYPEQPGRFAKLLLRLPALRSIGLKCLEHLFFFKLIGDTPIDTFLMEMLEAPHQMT
# Outline: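 Using 9-cis retinoic acid as the reference agonist, chemicals were tested in HEK 293T cells […] for 16 hr; substrate loading lasted 2 hr at room temperature.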
# [6] = qHTS assay to identify small molecule antagonists of the estrogen related receptor (ERR) signaling pathway - cell viability counter screen (AID 1224818); settings: ERR reporter cell line viability counter screen; series mostly up to 46.1 µM;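 further: viability measured after 17.5 h of compound exposure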
# Outline: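 Here, ERR cells are plated at 2,000 cells per well, allowed 6 h to attach, and treated with compounds in DMSO for 17.5 h at 37 C. CellTiter-Fluor is then added and fluorescence read after 30 min.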
# [7] = qHTS assay to identify small molecule antagonists of the estrogen related receptor signaling pathway with the pleiotropic PPARgamma coactivator (PGC) cell viability counter screen (AID 1224822;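 further: viability read after 17.5 h compound exposure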); settings: ERR/PGC reporter cell line viability counter screen; series mostly up to 46.1 µM
# Outline: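 qHTS format, DMSO compound stocks pin-transferred onto PGC/ERR cells 6 h after plating; 17.5 h exposure at 37 C, then CellTiter-Fluor fluorescence.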
# [8] = qHTS assay to identify small molecule antagonists of the estrogen related receptor (ERR) signaling pathway (AID 1224819;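 further: luminescence from an ERR-driven luciferase reporter measured with One-Glo reagent; nearly all actives have a fitted effect of over 50% in size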); settings: ERR reporter cell line, luciferase inhibition; series mostly up to 92.2 µM
# Outline: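 LOPAC library screened for antagonism as reduced One-Glo luminescence in ERR reporter cells (2,000/well). Compounds were added after 6 h pre-incubation and left 18 h at 37C; reading followed a 30 min room-temperature reagent step.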
# [9] = qHTS assay to identify small molecule agonists of the estrogen related receptor (ERR) signaling pathway (AID 1224820); settings: ERR reporter cell line, luciferase agonist mode; series mostly up to 92.2 µM; further: potency means the concentration at half of the fitted maximal effect
# Outline: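 ERR reporter cell line (from NTP), 2,000 cells/well, incubated 6 h before compound addition, then 18 h at 37 C. Luminescence measured 30 min after One-Glo reagent at room temperature.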
# [10] = test system: estrogen-related receptor alpha (ERRalpha) with PGC-1alpha coactivator, human; experiment: qHTS assay to identify small molecule antagonists of the estrogen related receptor signaling pathway with the pleiotropic PPARgamma coactivator (PGC) (AID 1224821; calls by dose curve;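 further: lower luminescence signal means antagonism of PGC/ERR signalling; nearly all actives have a fitted effect of over 50% in size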); settings: ERR/PGC reporter cell line, luciferase, antagonist mode; series mostly up to 92.2 µM
# Outline: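 PGC/ERR reporter cell line, plated 6 h before compound addition, then exposed 18 h at 37 °C. Luciferase activity read by luminescence 30 min after One-Glo addition; decrease indicates antagonism.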
# [11] = activation: at 73.3 µM (top of the series) unless noted
smiles,measurement,setting,value
CCC(=O)O[C@H]1CC[C@H]2[C@@H]3CCC4=CC(=O)CC[C@]4(C)[C@H]3CC[C@]12C,Potency,[1],49 µM (active)
same,Potency,[2],inactive
same,Potency,[3],48.6 µM (active) and inactive
same,Potency,[4]; [11],inactive
CCc1cccc(CC)c1N(COC)C(=O)CCl,Potency,[1],inactive
Cc1cccc(N)c1N,Potency,[1],inactive
same,Potency,[2],inactive
same,Potency,[3],inactive
same,Potency,[4]; [11],1.05 µM (active) and 2.43 µM (active)
O=P(Oc1ccccc1)(Oc1ccccc1)Oc1ccccc1,Potency,[2],inactive
COc1ccc(C(CN(C)C)C2(O)CCCCC2)cc1 (stereo not given),Potency,[5],inactive
same,Potency,[1],inactive
same,outcome,[6],inactive
same,Potency,[7],inactive
CCOCN(C(=O)CCl)c1c(C)cccc1CC,Potency,[1],inactive
same,Potency,[2],inactive
same,Potency,[4]; [11],inactive
OCC(O)CO,Potency,[1],inactive
same,Potency,[2],inactive
same,Potency,[3],inactive
same,Potency,[4]; [11],inactive
CC(C)Oc1cc(-n2nc(C(C)(C)C)oc2=O)c(Cl)cc1Cl,Potency,[4]; [11],inactive
Cc1ccc(N)c(N)c1,Potency,[1],inactive
same,Potency,[3],inactive
same,Potency,[4]; [11],1.54 µM (active) and 1.22 µM (active)
Nc1ccc(Cl)cc1N,Potency,[5],inactive
same,Potency,[1],inactive
same,Potency,[3],inactive
same,Potency,[4]; [11],1.6 µM (active) and 545 nM (active)
same,outcome,[6],inactive
same,Potency,[8],inactive
same,Potency,[9],5.88 µM (active)
same,Potency,[10],inactive
same,Potency,[7],inactive
C#C[C@]1(O)CC[C@H]2[C@@H]3CCC4=CC(=O)CC[C@]4(C)[C@H]3CC[C@@]21C,Potency,[1],inactive
same,Potency,[2],inactive
same,Potency,[3],inactive
same,Potency,[4]; [11],inactive
Cc1ccc(OP(=O)(Oc2ccc(C)cc2)Oc2ccc(C)cc2)cc1,Potency,[1],inactive
same,Potency,[2],inactive
same,Potency,[3],inactive
same,Potency,[4]; [11],inactive
CCOc1cc(C=O)ccc1O,Potency,[1],inactive
same,Potency,[3],inactive
same,Potency,[4]; [11],inactive
NNC(N)=S,Potency,[1],18.1 µM (active)
same,Potency,[2],inactive
same,Potency,[3],inactive
c1cc(OCC2CO2)ccc1Cc1ccc(OCC2CO2)cc1 (stereo not given),Potency,[1],inactive
same,Potency,[2],inactive
same,Potency,[3],inactive
same,Potency,[4]; [11],inactive
CCN(CC)N=O,Potency,[1],inactive
same,Potency,[2],inactive
same,Potency,[3],inactive
same,Potency,[4]; [11],inactive
CC(C)(OOC(C)(C)c1ccccc1)c1ccccc1,Potency,[2],inactive
same,Potency,[3],inactive
same,Potency,[4]; [11],inactive
C[C@]12CCC(=O)C[C@@H]1CC[C@@H]1[C@@H]2CC[C@]2(C)[C@@H](O)CC[C@@H]12,Potency,[1],inactive
same,Potency,[2],inactive
same,Potency,[3],42.7 µM (active) and inactive
same,Potency,[4]; [11],inactive
O=C(Nc1ccc(Br)cc1)c1cc(Br)cc(Br)c1O,Potency,[1],24.5 µM (active)
same,Potency,[2],inactive
same,Potency,[3],inactive
same,Potency,[4]; [11],inactive
O=S(=O)(Oc1ccc(Cl)cc1)c1ccc(Cl)cc1,Potency,[1],inactive
same,Potency,[2],inactive
same,Potency,[3],inactive
same,Potency,[4]; [11],inactive
Oc1cc(Cl)ccc1Cl,Potency,[5],inactive
same,Potency,[1],inactive
same,Potency,[3],inactive
same,Potency,[4]; [11],inactive
CCOC(=S)S,Potency,[1],23.3 µM (active)
same,Potency,[3],inactive
Cc1cc(Cl)ccc1OCCCC(=O)O,Potency,[1],inactive
same,Potency,[3],inactive
same,Potency,[4]; [11],inactive
Nc1ccc(-c2ccccc2)cc1,Potency,[1],inactive
same,Potency,[2],inactive
same,Potency,[3],62.8 µM (active) and inactive
same,Potency,[4]; [11],35.3 µM (active) and 9.69 µM (active)
Cc1c(COC(=O)[C@@H]2[C@H](/C=C(\Cl)C(F)(F)F)C2(C)C)cccc1-c1ccccc1,Potency,[1],inactive
same,Potency,[3],inactive
same,Potency,[4]; [11],inactive
CC(C)=CC1C(C(=O)OCc2coc(Cc3ccccc3)c2)C1(C)C (stereo not given),Potency,[2],inactive
same,Potency,[3],inactive
same,Potency,[4]; [11],inactive
C#CCOS(=O)OC1CCCCC1Oc1ccc(C(C)(C)C)cc1 (stereo not given),Potency,[1],27.6 µM (active) and 43.6 µM (active)
same,Potency,[3],13.7 µM (active) and 15.4 µM (active)
same,Potency,[4]; [11],inactive
N[C@@H](Cc1ccc(N(CCCl)CCCl)cc1)C(=O)O,Potency,[1],inactive
same,Potency,[2],inactive
same,Potency,[4]; [11],inactive
Nc1ccc(-c2ccc(N)c(N)c2)cc1N,Potency,[1],inactive
same,Potency,[2],inactive
same,Potency,[3],inactive
same,Potency,[4]; [11],10.8 µM (active) and 8.63 µM (active)
O=[N+]([O-])c1ccc(O)c([N+](=O)[O-])c1,Potency,[1],12.3 µM (active)
same,Potency,[2],inactive
same,Potency,[3],inactive
same,Potency,[4]; [11],inactive
Cc1ccccc1[N+](=O)[O-],Potency,[5],inactive
same,Potency,[1],inactive
same,Potency,[3],inactive
same,activation,[4]; [11],0.464% [at 94.8 µM] (active)
same,activation,[4]; at 73.3 µM (top of the series),1.75% (inactive)
NNC(=S)NN,Potency,[2],inactive

# — PubChem BioAssay (Tox21)
